# Sampled rows, rich in hits. Any-hit rate of the full collection: about 1.6%.
# KCNQ2 pot = KCNQ2 (rat) channel potentiation; B-score at 10 µM; actives 0.54% (n = 310,000); CHO-K1 KCNQ2, FluxOR thallium flux fluorescence; stronger effect = higher value;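 active means fluorescence ratio B-score at least 3 SD of library B-scores, with initial fluorescence B-score within 3 of them, cut at about 5.3 in these data; same plate scores as AID 2156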;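 further: B-score of peak minus minimum over baseline fluorescence ratio after K+ and Tl+ stimulus; positive B-score means potentiation of KCNQ2 with more thallium influx and brighter signal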
# KCNQ2 block = inhibitors of rat KCNQ2 potassium channel. O88943. CHO-K1 KCNQ2, FluxOR thallium flux, 20 min; stronger effect = lower value. actives 1.1% (n = 310,000). AID 2156. B-score at 10 µM;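 active means fluorescence ratio B-score at most minus 3 library SDs, with starting brightness B-score within 2 library SDs, cut at about -5.5 in these data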
# KCNQ2 block conf = confirmation of rat KCNQ2 potassium channel inhibitors; shares compounds with KCNQ2 block; KCNQ2-expressing cells, thallium flux, inhibition; stronger effect = lower value; activity change, negative = inhibition, % at 10 µM; actives 57% (n = 1,000);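 further: 0% = vehicle wells and values are ratio percent relative to vehicle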
# KCNQ1 spec = human KCNQ1 activity in KCNQ2 inhibitor specificity screen. shares compounds with KCNQ2 block. KCNQ1-expressing cells, FluxOR thallium flux fluorescence; stronger effect = lower value. activity change, negative = inhibition, % at 10 µM. actives 15% (n = 1,000);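 active means activity change at least 3 SD of negative controls below their mean in both duplicate wells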;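 further: CHO cells stably transfected with KCNQ1 and depolarized by potassium stimulus; peak minus minimum fluorescence over baseline after thallium addition; 0% = vehicle negative control and -100% = blank without thallium stimulus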
# Target sequence (P51787 whole entry, looked up): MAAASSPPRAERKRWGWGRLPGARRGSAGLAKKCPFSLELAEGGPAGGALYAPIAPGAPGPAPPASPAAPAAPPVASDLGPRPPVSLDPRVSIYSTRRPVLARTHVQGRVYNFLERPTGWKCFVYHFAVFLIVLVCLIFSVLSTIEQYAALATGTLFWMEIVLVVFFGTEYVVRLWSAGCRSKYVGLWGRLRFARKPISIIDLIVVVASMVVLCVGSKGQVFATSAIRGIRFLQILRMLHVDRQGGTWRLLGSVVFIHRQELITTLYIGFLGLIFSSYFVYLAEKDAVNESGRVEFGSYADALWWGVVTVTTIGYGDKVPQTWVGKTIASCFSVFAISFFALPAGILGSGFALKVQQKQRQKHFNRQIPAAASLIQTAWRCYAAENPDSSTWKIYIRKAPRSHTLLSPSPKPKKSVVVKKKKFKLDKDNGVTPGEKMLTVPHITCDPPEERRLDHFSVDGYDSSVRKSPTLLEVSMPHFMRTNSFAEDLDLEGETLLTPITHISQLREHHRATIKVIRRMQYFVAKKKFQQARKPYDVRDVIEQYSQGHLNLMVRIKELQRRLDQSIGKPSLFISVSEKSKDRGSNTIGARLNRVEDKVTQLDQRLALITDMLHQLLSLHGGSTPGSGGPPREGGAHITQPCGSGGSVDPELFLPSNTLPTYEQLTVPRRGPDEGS
# CHO Tl ctr = counter-screen for KCNQ2 inhibitors: effect in parental CHO cells. actives 14% (n = 1,000). thallium flux counter-screen; stronger effect = lower value. activity change, % at 10 µM. shares compounds with KCNQ2 block;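 further: 0% = vehicle negative controls with stimulus buffer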
# KCNQ2 patch conf = blocks rat KCNQ2 current in automated patch clamp | shares compounds with KCNQ2 block | KCNQ2-expressing cells | calls only at 10 µM | actives 49% (n = 550)
# Active calls of the source: *; i = inactive; · = no result given; + = active, no number. Unless noted, how the calls were made is not given here.
SMILES,KCNQ2 pot,KCNQ2 block,KCNQ2 block conf,KCNQ1 spec,CHO Tl ctr,others
Cc1cc(NC(=O)C(C)SCC(=O)N(C)CC(=O)Nc2ccc(F)cc2)no1 (stereo not given),2,i,·,·,·,
C=CCc1ccc(OCCn2nnc3ccccc32)c(OC)c1,1.9,i,·,·,·,
COc1cc(-c2cc(C(=O)Nc3c(Cl)cc(Cl)cc3Cl)c3ccccc3n2)cc(OC)c1OC,-7.2,-7.2*,-25%*,i,i,KCNQ2 patch conf=+
COc1ccc(OC)c(NC(=O)c2cc(S(=O)(=O)N(C)C)ccc2N2CCCC2)c1,0.07,i,·,·,·,
CCN1CCN(S(=O)(=O)c2ccc(-c3cc(C)no3)s2)CC1,0.1,i,·,·,·,
C/C=C(\C)C(=O)NCCN1C2=NC[C@H](Cc3ccccc3)N2C[C@@H]1Cc1ccc(OC)cc1,0.09,i,·,·,·,
CC(C)(C)NC(=O)CN(C(=O)CNS(=O)(=O)c1ccc(Cl)cc1)c1ccc2c(c1)OCCO2,0.07,i,·,·,·,
COc1ccc(CNC(=O)CN(Cc2ccc(C)cc2)S(=O)(=O)c2ccc(Cl)cc2)cc1,-6.7,-6.7*,i,i,i,
CCCn1c(=O)c(C(=O)NCCc2ccc(OC)cc2)c(O)c2ccccc21,-8.2,-8.2*,i,i,i,
CC(C)(C)NC(=O)CSc1nc(Cc2ccccc2)nc2ccccc12,·,i,·,·,·,
CSc1ccc(S(=O)(=O)NCC(=O)OCC(=O)N2CCCC2=O)cc1[N+](=O)[O-],·,i,·,·,·,
CCN(CC)CCOc1ccc(Br)cc1,·,i,·,·,·,
CCOc1c(C)cnc2c1c(=O)n(Cc1ccccc1Cl)c(=O)n2C,·,i,·,·,·,
O=C(CCCCCNC(=O)c1ccccc1Br)N=Nc1c(O)[nH]c2ccccc12,·,i,·,·,·,
COc1ccccc1OCC(=O)N/N=C/c1cccc2cccnc12,0.03,i,·,·,·,
O=C(NC1CCCc2ccccc21)c1cccc(Br)c1 (stereo not given),·,i,·,·,·,
CN1CCN(c2ccc(NC(=O)CSc3nnnn3-c3ccccc3F)cc2)CC1,0.06,i,·,·,·,
Cc1ccc(CN2CCN(/N=C/c3ccc(C(=O)O)cc3)CC2)c(C)c1,-7.3,-7.3*,-26%*,i,i,KCNQ2 patch conf=+
CC12CCC(C(=O)Nc3cccc(Cl)c3)(C(Br)C1=O)C2(C)C (stereo not given),7*,i,·,·,·,
COc1ccc(-n2nc(C(=O)NCC(=O)N3CCN(c4ccccn4)CC3)c3ccccc3c2=O)cc1OC,·,i,·,·,·,
COC(=O)c1cc(-c2c(-c3ccc4c(c3)OCO4)noc2-c2ccsc2)cc([N+](=O)[O-])c1,·,i,·,·,·,
COc1cccc(-c2cc3nc(-c4ccccc4)cc(N4CCC5(CC4)OCCO5)n3n2)c1,-8.4,-8.4*,-32%*,i,i,KCNQ2 patch conf=i
O=C(COc1ccccc1)Nc1ccccc1N1CCCCC1,·,i,·,·,·,
COc1ccc([N+](=O)[O-])c(S(=O)(=O)c2ccc(Cl)cc2)n1,-9.9,-9.9*,-32%*,-28%*,-22%*,KCNQ2 patch conf=+
CC1CCCCC1NC(=O)CCNS(=O)(=O)c1ccc(Cl)cc1 (stereo not given),1.1,i,·,·,·,
SMILES,KCNQ2 pot,KCNQ2 block,KCNQ2 block conf,KCNQ1 spec,CHO Tl ctr,others
Cc1ccc(NC(=O)c2cc(C)nc3ccccc23)c(Br)c1,-6.7,-6.7*,i,i,i,
COc1ccccc1Nc1nc(N)nc(CN2CCN(Cc3ccccc3)CC2)n1,-9.9,-9.9*,-18%*,i,i,KCNQ2 patch conf=i
CCOc1cc(-c2nc3ccccn3c2NCC2CCCO2)ccc1O (stereo not given),-9.6,-9.6*,i,i,i,
O=C(CSc1nnc(-c2ccco2)o1)N1CCCCC1,1.1,i,·,·,·,
O=S(=O)(c1ccccc1)N(CC(O)Cn1c2ccccc2c2ccccc21)c1ccccc1 (stereo not given),-9.6,-9.6*,i,i,i,
COc1cc2c(cc1NC(=O)C(c1ccccc1)c1ccccc1)CCCC2,-7.1,-7.1*,-34%*,i,i,KCNQ2 patch conf=+
COc1ccc(N(CC(=O)NC2CCCC2)C(=O)c2ccc(C)s2)cc1OC,0.03,i,·,·,·,
Cn1c(CC(=O)Nc2ccccc2Cl)nnc1SCC(=O)NC1CCCCC1,·,i,·,·,·,
Oc1c(Br)cc(Br)cc1C=Nc1ccc2c(c1)OCCO2,2.9,i,·,·,·,
COc1cc2cc(C(c3nnnn3Cc3ccc(F)cc3)N3CCCCCC3)c(=O)[nH]c2cc1OC (stereo not given),-7.7,-7.7*,-28%*,i,i,KCNQ2 patch conf=+
CCC1CCCCN1CCCNC(=O)c1ccc(CS(=O)(=O)Cc2ccc(Cl)cc2)o1 (stereo not given),·,i,·,·,·,
CCN(CC)C(=O)c1c2c(nc3ccccc13)-c1ccccc1CC2,-8.8,-8.8*,i,i,i,
Cc1ccc(COc2ccc(/C=N/O)cc2)cc1,·,i,·,·,·,
COc1cc(OC)c(NC(=O)/C=C/C(=O)O)cc1Cl,1.3,i,·,·,·,
O=C(Cn1nnc2c(cnn2-c2ccccc2)c1=O)NCc1cccs1,·,i,·,·,·,
COc1ccc(C(=O)c2ccc([N+](=O)[O-])cc2)cc1S(=O)(=O)N1CCC(C(=O)O)CC1,·,i,·,·,·,
S=C(NCc1ccccc1)NCc1ccccc1Cl,·,i,·,·,·,
O=C(NCCn1cc(SCc2ccccc2)c2ccccc21)c1ccccc1F,-8.2,-8.2*,i,i,i,
CCOC(=O)C1(Cc2ccccc2)C(=O)N(CCCN(C)C)c2ccccc21 (stereo not given),·,i,·,·,·,
CSc1ccc(CN(C)CC(=O)NCc2ccccc2)cc1,·,i,·,·,·,
CCOC(=O)N1CCC(N(CCCOC)C(=O)Nc2cccc(OC)c2)CC1,·,i,·,·,·,
Cc1cc(/C=N\NC(=O)CC(=O)NC2CCCCC2)c(C)n1-c1cccc(Cl)c1Cl,4.7,i,·,·,·,
O=C(N=C1SC2CS(=O)(=O)CC2N1c1cc(Cl)ccc1Cl)C1CCCO1 (stereo not given),0.39,i,·,·,·,
CCc1cc2c(nc1CC)CCN(CC/C(C)=N/O[C@@H](C)c1cc(-c3c(C)cc(C)cc3C)no1)C2,-10,-10*,i,i,i,
CC1CCCCC1NC(=O)C1CCCN(S(=O)(=O)c2ccc(-n3cnnn3)cc2)C1 (stereo not given),0.22,i,·,·,·,
SMILES,KCNQ2 pot,KCNQ2 block,KCNQ2 block conf,KCNQ1 spec,CHO Tl ctr,others
Cc1cccc(COCC(Cc2ccccc2)N2CCN(C(=O)c3cccc(Cl)c3)CCC2=O)c1 (stereo not given),·,i,·,·,·,
O=c1c2ccccc2nc(SCc2ccc([N+](=O)[O-])cc2)n1-c1ccccc1,·,i,·,·,·,
Cc1cc(C)cc(C(=O)N(CCc2ccccc2)C2CC3CCC(C2)N3C)c1 (stereo not given),·,i,·,·,·,
COc1cc(C2CC(=O)Nc3ccccc3S2)cc(OC)c1OC (stereo not given),-8.5,-8.5*,i,i,i,
COC(=O)c1cc(S(=O)(=O)Nc2cc(OC)cc(OC)c2)c[nH]1,1.2,i,·,·,·,
OCCOCCn1c(C2CCCN2c2nc(-c3ccc(F)cc3)cs2)nc2cc(Cl)c(Cl)cc21 (stereo not given),·,i,·,·,·,
CC1CCN(CCCNC(=O)C2CCC(CNS(=O)(=O)c3ccccc3)CC2)CC1 (stereo not given),1.1,i,·,·,·,
CSCCC(NC(=O)c1ccccc1Br)C(=O)N1CCC(C)CC1 (stereo not given),-12,-12*,-36%*,-39%*,-30%*,KCNQ2 patch conf=+
Cc1ccc(N(C)S(=O)(=O)c2cc(-c3cnc(C4CC4)o3)ccc2C)cc1,-7.2,-7.2*,-15%*,i,i,KCNQ2 patch conf=i
COc1ccc(OC)c(NC(=O)C(=S)NC2CCCCC2)c1,0.98,i,·,·,·,
